# Results as given in PubChem BioAssay (Tox21).
# The source made the active and inactive calls. Where a call stands in place of a potency, no number is given. The call rests on the fitted dose curve.
# Biological target: Gonadotropin-releasing hormone receptor (Homo sapiens) (UniProt P30968)
# Test: Human gonadotropin-releasing hormone receptor (GnRHR) small molecule agonists, calcium flux assay in GnRHR-HEK293 cells (AID 1920063); further: nearly all actives have a fitted effect of over 35% in size
# Conditions: calcium flux fluorescence, agonist mode; series mostly up to 57.6 µM
# Source text: National Center for Advancing Translational Sciences [NCATS]
# Division of Preclinical Innovation [DPI]
# U.S. Environmental Protection Agency [EPA]
# National Institutes of Environmental Health Sciences [NIEHS]
# National Toxicology Program [NTP]
# U.S. Food and Drug Administration [FDA]
# Gonadotropin-releasing hormone receptor (GnRHR) is a G-protein-coupled receptor (GPCR) and acts (through phospholipase C) to increase intracellular inositol trisphosphate and then release intracellular calcium stores. Cell-based GnRHR-Hek293 calcium influx assay is using HEK293 cells that have been genetically engineered to express the human GnRHR, which activity can be measured by calcium signaling. A compound/drug can activate (agonist) GnRHR that can be monitored by levels of intracellular calcium.
# GnRHR-HEK293 cells developed by Codex Corp contain human GnRHR reporter gene, which was stably integrated into HEK 293 cells. The compound activation can be detected by fluorescence intensity via calcium flux assay. This cell line has been used to screen the Tox21 10K compound library to identify GnRHR agonists.
# GnRHR-Hek293 cells were dispensed at 1500cells/4uL/well in 1536-well black wall/clear bottom plates using a multidrop dispenser. After the assay plates were incubated at a 37 C/5% CO2 incubator for 18 hours, 4 uL of Calcium Dye Solution was added to each well. The plates were incubated at 37 C for 1 hour. For agonist mode, 23 nL of compounds dissolved in DMSO, positive controls or DMSO only was transferred to the assay plate by a pin tool station. The fluorescence intensity in the plates was measured using FDSS 7000EX kinetic plate reader with a filter set of Ex/Em=480/540 for 3 min at 1 sec intervals. Each test compound was measured at 15 concentrations and in triplicates.
# Sequence of Gonadotropin-releasing hormone receptor (Homo sapiens) (P30968 whole entry, looked up): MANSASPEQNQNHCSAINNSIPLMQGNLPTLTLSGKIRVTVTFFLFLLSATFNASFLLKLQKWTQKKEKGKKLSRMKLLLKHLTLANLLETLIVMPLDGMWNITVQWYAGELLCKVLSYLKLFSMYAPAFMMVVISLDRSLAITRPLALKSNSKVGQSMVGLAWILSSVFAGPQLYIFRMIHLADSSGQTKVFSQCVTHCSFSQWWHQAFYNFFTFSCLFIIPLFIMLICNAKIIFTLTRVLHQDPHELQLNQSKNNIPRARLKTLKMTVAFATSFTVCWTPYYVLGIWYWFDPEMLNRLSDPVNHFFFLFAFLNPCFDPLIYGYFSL
row,SMILES,Potency
1,CN(C1CCCCC1)S(=O)(=O)c1ccccc1N,inactive
2,COCCCOc1ccnc(CS(=O)c2nc3ccccc3[nH]2)c1C (stereo not given),inactive
3,NC(=O)c1ccccc1N,inactive
4,COc1ccc2cc(C=O)ccc2c1,inactive
5,O=S(=O)(O)CCS,inactive
6,CC(=O)Nc1ccc(C)cc1,inactive
7,O=C(O)CSCC(=O)NC1CCSC1=O (stereo not given),inactive
8,CCOC(=O)n1ccn(C)c1=S,inactive
9,CC(C)(C)NC(=O)[C@@H]1CN(Cc2cccnc2)CCN1C[C@@H](O)C[C@@H](Cc1ccccc1)C(=O)N[C@H]1c2ccccc2C[C@H]1O,inactive
10,CC1=CC[C@@H](C(C)(C)O)CC1,inactive
11,O=C(Nc1ccc([N+](=O)[O-])cc1)Nc1ccc([N+](=O)[O-])cc1 (tested in a mixture with another compound),inactive
12,CCCOCCC,inactive
13,Cc1cc(C)c(S(=O)(=O)O)cc1N=Nc1cc(S(=O)(=O)O)c2ccccc2c1O,inactive
14,CCC(O)CO (stereo not given),inactive
15,CC(COCCO)OCCO (stereo not given),inactive
16,CN(C)c1ccc(C(=C2C=CC(=[N+](C)C)C=C2)c2ccc(N(C)C)cc2)cc1,inactive
17,C=CCOCC(O)CO (stereo not given),inactive
18,CSc1ccc2c(c1)N(CCC1CCCCN1C)c1ccccc1S2 (stereo not given),inactive
19,NC(=O)NC1N=C([O][Al])NC1=O (stereo not given),inactive
20,O=P(O)(O)O,inactive

row,SMILES,Potency
1,CCCC(=O)Nc1ccc(O)c(C(C)=O)c1,inactive
2,C[C@@H]1CCN(C(=O)[C@H](CCCN=C(N)N)NS(=O)(=O)c2cccc3c2NC[C@H](C)C3)[C@@H](C(=O)O)C1,inactive
3,CCOC(=O)CC(C(C)=O)C(C)=O,inactive
4,Cc1ccc(C(C)c2ccc(C)c(C)c2)cc1C,inactive
5,COc1cc(C(=S)N2CCOCC2)cc(OC)c1OC,inactive
6,c1ccc2c(c1)Oc1ccccc1S2,inactive
7,O=C(O)/C=C/c1ccccc1,inactive
8,CCN(CCO)c1cccc(C)c1,inactive
9,CCCSc1ccc2nc(NC(=O)OC)[nH]c2c1,inactive
10,Cn1c(=O)c2c(ncn2C)n(C)c1=O,inactive
11,C[N+](C)(C)CC[N+]1(C)Cc2c(Cl)c(Cl)c(Cl)c(Cl)c2C1,inactive
12,CCCCCCCCCCCC(=O)N(C)CC(=O)O,inactive
13,C[C@H]1C[C@H](O)c2ccsc2S1(=O)=O,inactive
14,O=S(=O)(O)CO,inactive
15,Cc1cc(C)c(N)c(Cl)c1,inactive
16,FC(F)(F)C(F)(F)C(F)(F)C(F)(F)C(F)(F)C(F)(F)CCI,inactive
17,COC(=O)CCC(=O)O,inactive
18,O[C@@H]([C@H](O)[C@H](O)CBr)[C@H](O)CBr,inactive
19,CCCCC(CC)COCCO (stereo not given),inactive
20,C=CC(=O)O[C@H]1C[C@@H]2CC[C@@]1(C)C2(C)C,inactive
